About 2,000 (36%) of roughly 5,500 compounds were called active. Roughly 18% stayed inconclusive and do not appear here. Cut-off read from the data, not from the text of the source: active = normalized growth mostly below about 0.91 (no sharp cut-off); inconclusive = no clear call, values can overlap the other calls; inactive = mostly above about 0.92. This is one part of the list.
Test: chemical genetic growth profiling, strain panel (AID 1159580);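 note: tested at 20 µM; growth read once vehicle control cultures reached saturation at 30 °C; 1 = growth at the plate median or of vehicle wells; lower values mean less growth of the strain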
Conditions: S. cerevisiae deletion strains, growth OD

Measured: normalized growth

CCCCC#Cc1ccc(C(=O)NNC(=O)Nc2cc(Cl)cc(Cl)c2)o1
inactive: locus YAL013W, strain DEP1, active compounds read low 1.03 | locus YBR229C, strain ROT2, active compounds read low 1.01 | locus YCL061C, strain MRC1, active compounds read low 0.981 | locus YDL101C, strain DUN1, active compounds read low 1.02 | locus YDR150W, strain NUM1, active compounds read low 0.963 | locus YEL061C, strain CIN8, active compounds read low 0.963 | locus YGR078C, strain PAC10, active compounds read low 1 | locus YHR030C, strain SLT2, active compounds read low 1.01 | locus YHR087W, strain rtc3, active compounds read low 1.01 | locus YJR043C, strain POL32, active compounds read low 0.998 | locus YJR075W, strain HOC1, active compounds read low 0.973 | locus YLR039C, strain RIC1, active compounds read low 1.03 | locus YLR058C, strain SHM2 (second series), active compounds read low 1.01 | locus YLR085C, strain ARP6, active compounds read low 1.07 | locus YLR262C, strain YPT6, active compounds read low 1.05 | locus YML094W, strain GIM5, active compounds read low 1 | locus YMR219W, strain ESC1, active compounds read low 1.01 | locus YMR263W, strain SAP30, active compounds read low 1.07 | locus YMR307W, strain GAS1, active compounds read low 1 | locus YNL128W, strain TEP1, active compounds read low 0.995 | locus YNL153C, strain GIM3, active compounds read low 0.995 | locus YNL298W, strain CLA4 (second series), active compounds read low 1.03 | locus YNL322C, strain KRE1, active compounds read low 1.03 | locus YNR030W, strain Alg12, active compounds read low 0.995 | locus YPL055C, strain LGE1, active compounds read low 1.03 | locus YPL241C, strain CIN2, active compounds read low 1.02 | locus YPR135W, strain CTF4, active compounds read low 0.931
